Measurements published in PubChem BioAssay (NCI).
Compounds without any hit were thinned out: in the full panel of roughly 83,000, 20% have a hit.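 A percent growth of 40 corresponds to 60% growth inhibition; 0 means no net growth; -100 means all cells died. Active threshold: below 10.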 Active and inactive are the calls of the source.

How the values were obtained:
Assay in all cases: NCI-60 one-dose screen, 48 h (100 = growth as untreated, 0 = no growth, -100 = all killed)
Settings in all cases: 10 µM unless noted
SK-MEL-2 melanoma = test system: SK-MEL-2 melanoma
EKVX NSCLC = test system: EKVX NSCLC
SN12C renal = test system: SN12C renal
UO-31 renal = test system: UO-31 renal
TK-10 renal = test system: TK-10 renal
ACHN renal = test system: ACHN renal
CAKI-1 renal = test system: CAKI-1 renal
CCRF-CEM leukemia = test system: CCRF-CEM leukemia
MOLT-4 leukemia = test system: MOLT-4 leukemia
A498 renal = test system: A498 renal

Measured: growth

N#C/C(=C\c1ccc(Br)cc1)n1nnc2ccccc21
active: SK-MEL-2 melanoma -1.82% | SN12C renal 8.47% | UO-31 renal -13.6% | TK-10 renal 1.55% | ACHN renal -16.7% | CAKI-1 renal 1.73% | CCRF-CEM leukemia 8.29% | MOLT-4 leukemia 9.75%
inactive: EKVX NSCLC 20%

Cc1[nH]c(-c2nc3ccccc3[nH]2)c(C)c1C(=O)N1CCc2sccc2C1
inactive: SK-MEL-2 melanoma 107% | EKVX NSCLC 91.9% | SN12C renal 89.2% | UO-31 renal 77.9% | TK-10 renal 106% | ACHN renal 99.5% | CAKI-1 renal 85.1% | CCRF-CEM leukemia 88.7% | MOLT-4 leukemia 93.3%

Clc1ccc(-c2cn(-c3ccccc3)c(-c3ccccc3)n2)cc1
inactive: SK-MEL-2 melanoma 110% | EKVX NSCLC 84.5% | SN12C renal 95.9% | UO-31 renal 67.8% | TK-10 renal 92.4% | ACHN renal 94.6% | A498 renal 88.4%
active: CCRF-CEM leukemia -3.48% | MOLT-4 leukemia 7.71%

COc1ccc(-c2nnc(SCC(=O)NC3=NN=C(c4ccccc4)CS3)o2)cc1
inactive: SK-MEL-2 melanoma 103% | EKVX NSCLC 101% | SN12C renal 99.8% | UO-31 renal 88.1% | TK-10 renal 106% | ACHN renal 99.6% | A498 renal 86.4% | CCRF-CEM leukemia 90.8% | MOLT-4 leukemia 83.9%

CCCN1CCN(c2ccc3nc(-c4ccc5nc(-c6cc(OC)c(OC)c(OC)c6)[nH]c5c4)[nH]c3c2)CC1
inactive: SK-MEL-2 melanoma 70.9% | EKVX NSCLC 109% | SN12C renal 85.4% | UO-31 renal 86.5% | TK-10 renal 125% | ACHN renal 96.4% | CAKI-1 renal 105% | CCRF-CEM leukemia 41.2% | MOLT-4 leukemia 62.6%

Cc1[nH]c(-c2nc3ccccc3[nH]2)c(C)c1C(=O)N1CCOCC1
inactive: SK-MEL-2 melanoma 99.6% | EKVX NSCLC 91.2% | SN12C renal 86.8% | UO-31 renal 82.2% | TK-10 renal 106% | ACHN renal 98.3% | CAKI-1 renal 101% | CCRF-CEM leukemia 112% | MOLT-4 leukemia 105%

CCOC(=O)N1CCc2c(sc3c2C(=O)N[C@H](c2ccc(OC)cc2)N3)C1
inactive: SK-MEL-2 melanoma 96.5% | EKVX NSCLC 101% | SN12C renal 85.4% | UO-31 renal 87.6% | TK-10 renal 109% | ACHN renal 103% | A498 renal 96.4% | CCRF-CEM leukemia 95.9% | MOLT-4 leukemia 99.7%

O=C(c1ccccc1)c1ccc(N2C(=O)C3C4c5ccccc5C(/C=C/C(=O)c5ccccn5)(c5ccccc54)C3C2=O)cc1 (stereo not given)
active: UO-31 renal -37.4% | ACHN renal -25.4%
inactive: SK-MEL-2 melanoma 74.7% | EKVX NSCLC 27.9% | SN12C renal 11.3% | TK-10 renal 20.1% | CAKI-1 renal 49.3% | CCRF-CEM leukemia 11.1% | MOLT-4 leukemia 16%

O=C1N/C(=N/O)S/C1=C/c1cn(-c2ccccc2)nc1-c1ccccc1
inactive: SK-MEL-2 melanoma 100% | EKVX NSCLC 87.7% | SN12C renal 96.1% | UO-31 renal 57.5% | TK-10 renal 108% | CAKI-1 renal 77.2% | A498 renal 85.6% | CCRF-CEM leukemia 91.6% | MOLT-4 leukemia 91.9%

CS(=O)(=O)c1ccc(N/N=C/c2c(-c3ccc(S(C)(=O)=O)cc3)[nH]c3ccc(F)cc23)cc1
inactive: EKVX NSCLC 64.2% | SN12C renal 36.2% | UO-31 renal 53.8% | TK-10 renal 35.2% | CAKI-1 renal 57.5% | A498 renal 25.9%
active: SK-MEL-2 melanoma 3.8% | CCRF-CEM leukemia 4.8% | MOLT-4 leukemia -1.41%

CCOC(=O)c1c(C)nc2c(c1N)/C(=C/c1cc(OC)c(OC)c(OC)c1)C(=O)N2c1ccc(OC)cc1
active: CCRF-CEM leukemia 8.45%
inactive: SK-MEL-2 melanoma 67.1% | EKVX NSCLC 93.2% | SN12C renal 36.2% | UO-31 renal 55.7% | TK-10 renal 77.4% | A498 renal 82.2%

COc1cc(NC(=O)c2cc(O)c(CC=C(C)C)c(O)c2)cc2c1O[C@]1(C)CC[C@@H](O)C(C)(C)[C@H]1C2
active: UO-31 renal -11.9% | A498 renal -2.7% | MOLT-4 leukemia -8.24%
inactive: SK-MEL-2 melanoma 14.7% | EKVX NSCLC 41% | SN12C renal 65.3% | TK-10 renal 56.4% | CAKI-1 renal 19.6% | CCRF-CEM leukemia 13%

CC[C@]1(O)C[C@H]2CN(CCc3c([nH]c4ccccc34)[C@@](C(=O)OC)(c3cc4c(cc3OC)N(C=O)[C@H]3[C@@](O)(C(=O)OC)[C@H](OC(C)=O)[C@]5(CC)C=CCN6CC[C@]43[C@@H]65)C2)C1
inactive: SK-MEL-2 melanoma 58% | EKVX NSCLC 27.1% | SN12C renal 39.9% | UO-31 renal 28.6% | TK-10 renal 60.8% | CAKI-1 renal 26.5%
active: CCRF-CEM leukemia 5.75% | MOLT-4 leukemia 5.04%

CCN(CC)CCOC(=O)Nc1ccccc1Cl
inactive: SK-MEL-2 melanoma 88.3% | EKVX NSCLC 106% | SN12C renal 103% | UO-31 renal 80.4% | TK-10 renal 86.1% | A498 renal 114% | CCRF-CEM leukemia 75.7%

C=CC(=O)Nc1cccc(C)c1Nc1cc(-c2cccnc2Cc2c(C)c(OC)cc(OC)c2C)ncn1
inactive: EKVX NSCLC 82.1% | SN12C renal 30.1% | UO-31 renal 51% | CAKI-1 renal 36.4%
active: SK-MEL-2 melanoma -29% | TK-10 renal -8.59% | A498 renal -4.92% | CCRF-CEM leukemia -0.444% | MOLT-4 leukemia -7.26%
